The nature of this test: NCI Yeast Anticancer Drug Screen. Data for the CLN2oe strain (AID 163).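 Also: 0% = growth of vehicle-only control cultures.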 Particulars: S. cerevisiae CLN2oe strain, stronger effect = higher value. The protocol:
Growth inhibition of yeast strains with defined genetic alterations is measured as a screen for potential anti-cancer activity. Selected strains with alterations in DNA damage repair or cell cycle control were exposed to compounds and growth inhibition was measured relative to vehicle treated controls. The strain used in this assay is CLN2oe

We go through eight compounds from PubChem BioAssay (NCI).

This is part of a sample that, as a whole, favours compounds with a hit. Of some 79,000 tested, about 15% had one in any assay. Values without a mark were called inactive. The source made the active and inactive calls. Rule as the data show it: active = growth inhibition above about 70%; inactive = the rest.

In the case of `COc1ccc(/C=C/C(=O)c2ccccc2)cc1OC`, the growth inhibition is, setting by setting: (at 1.2 µM) 12%; (at 3.7 µM) 3%; (at 11.0 µM) 19%; (at 33.0 µM) 37%; (at 100.0 µM) 97% (active).

As for `CCOC(=O)c1cc([N+](=O)[O-])c(Sc2ncnc3nc[nH]c23)c([N+](=O)[O-])c1`, the growth inhibition was -18% (at 1.2 µM); -2% (at 3.7 µM); 29% (at 11.0 µM); 49% (at 33.0 µM); 83% (active) (at 100.0 µM).

Take `CCCC(=O)Oc1ccc(/C=N/NC(N)=S)nc1`: the growth inhibition is, setting by setting: (at 1.2 µM) -5%; (at 3.7 µM) -7%; (at 11.0 µM) -11%; (at 33.0 µM) -6%; (at 100.0 µM) -8%.

With `COc1cc(C2SCC(=O)N2c2ccc(-c3ccc(-n4c(-c5ccccc5)nc5ccccc5c4=O)cc3)cc2)ccc1O` (stereo not given), the growth inhibition was -2% (at 1.2 µM); -2% (at 3.7 µM); -7% (at 11.0 µM); -14% (at 33.0 µM); -14% (at 100.0 µM).

Take `O=C(/C=C/c1cc(Cl)cc(Cl)c1O)c1cccc(O)c1`: the growth inhibition by setting is: (at 1.2 µM) 9%; (at 3.7 µM) 23%; (at 11.0 µM) 74% (active); (at 33.0 µM) 98% (active); (at 100.0 µM) 98% (active).

Take `COC(=O)/C=C(/CC(=O)OC)C(=O)OC`: the growth inhibition was 0% (at 1.2 µM); -4% (at 3.7 µM); 0% (at 11.0 µM); -2% (at 33.0 µM); -2% (at 100.0 µM).

In the case of `O=C1NC(=O)c2ccc([N+](=O)[O-])c3cccc1c23`, the growth inhibition (at 1.2 µM) is -2%; the growth inhibition (at 3.7 µM) was -1%; the growth inhibition (at 11.0 µM) is 3%; the growth inhibition (at 33.0 µM) was 17%; the growth inhibition (at 100.0 µM) is 68%.

In the case of `C[C](C)(C)[Ge]([O][Ge]([c]1ccccc1)[c]1ccccc1)([O][Ge]([c]1ccccc1)[c]1ccccc1)[C](C)(C)C`, the growth inhibition runs as follows: (at 1.2 µM) 4%; (at 3.7 µM) 18%; (at 11.0 µM) 55%; (at 33.0 µM) 74% (active); (at 100.0 µM) 81% (active).
